Experimental data published in PubChem BioAssay.

Each compound was assayed on Rat fibroblasts (CREF) (assay: inhibition of PEG-3 promoter-driven reporter – cell-based, HeLa, luciferase, CREF/GAPDH counter-screen panel, dose response (AID 624167)). Settings: CREF/GAPDH counter-screens; run 2, dose range 1, at 100 µM (top of the series).
`COC1=C(Br)C(=O)c2ncccc2C1=O` gave an inhibition of 97.8%.
Work on `Cc1ccc(-c2cc3c(N=O)c4ccccc4c-3n[nH]2)cc1` yielded an inhibition of 78.5%.
Compound `CC(=O)NC(c1ccc(Cl)cc1)c1ccc2cccnc2c1O` (centres undefined) has an inhibition of 23%.
For `CCCCC(=O)NC(c1ccc(OC)cc1)c1ccc2cccnc2c1O` (centres undefined), the inhibition was 28.7%.
`Cc1cccc(C)c1NC(=O)c1nc(S(=O)(=O)Cc2ccccc2)ncc1Cl` gave an inhibition of 99%.
In the case of `CN(C)CC1CCC/C(=C\c2ccc(OC(=O)c3ccc(Cl)cc3)cc2)C1=O` (centres undefined), the inhibition is reported as -21.7%.
For `CCCC(=O)NC(c1ccc(OC)cc1)c1ccc2cccnc2c1O` (centres undefined), the inhibition was 99.5%.
With `CN(C)c1ccc(/C=C/c2ccc3c4ccccc4ccc3[n+]2-c2ccccc2)cc1` the inhibition was 100%.
Work on `CN(C)c1ccc(/C=C(\C#N)c2ccccn2)cc1` yielded an inhibition of 99%.
In the case of `O=C(O)c1ccc(N/N=C/c2ccc3nccnc3c2)cc1`, the inhibition is reported as 45.3%.
In the case of `Cc1nc(-c2ccc(NC(=O)c3ccco3)cc2)cs1`, the inhibition is reported as 95.8%.
`COc1ccccc1CNCC(O)Cn1c2ccccc2c2ccccc21` (centres undefined) gave an inhibition of 98.9%.
For `C/C(=N\NC(=O)c1cc(C2CC2)nc2ccccc12)c1ccc(O)cc1O`, the inhibition was 65.1%.
In the case of `CCc1ccc(/C=C2\SC(=S)N(CCCC(=O)NC3=NCCS3)C2=O)cc1`, the inhibition is reported as 7.65%.
Work on `O=C(Nc1nc2cc3c(cc2s1)OCCO3)C1=COCCO1` yielded an inhibition of 97%.
In the case of `Cc1ccc(-c2nc(-c3ccccn3)no2)cc1Cl`, the inhibition is reported as 99.4%.
For `CCN(CC)S(=O)(=O)c1cccc(C(=O)N/N=C(\C)c2ccc(O)cc2O)c1`, the inhibition was 47.7%.
Work on `CC(C)Cc1ccc(C(C)C(N)=NCCc2ccccc2)cc1` (centres undefined) yielded an inhibition of 99.2%.
Work on `O=C(N/N=C/c1sc(N2CCOCC2)nc1-c1ccccc1)c1cccc(S(=O)(=O)N2CCCC2)c1` yielded an inhibition of 87.5%.
For `O=C(Nc1nc2cc3c(cc2s1)OCCO3)c1ccco1`, the inhibition was 95.1%.
For `O=C1C(Cl)=C(Nc2ccccc2)C(=O)c2ccccc21`, the inhibition was 99.8%.
`COc1ccc(-c2cc3nc(C)n(N)c(=O)c3s2)cc1` showed an inhibition of 98.9%.
Compound `COc1cc(OC)c2cc(C(=O)N/N=C/c3ccccc3O)[nH]c2c1` has an inhibition of 65.2%.
Work on `CCN(CCO)c1ccc(N=Nc2cc(C)[nH]n2)cc1` yielded an inhibition of 98.6%.
Work on `Cc1cc(/C=N/Nc2ncnc(N)c2[N+](=O)[O-])c(C)n1-c1ccccc1` yielded an inhibition of 93.5%.
Compound `COc1ccccc1C(=O)Nc1nc2ccccc2[nH]1` has an inhibition of 99.5%.
With `CCOc1ccc2nc(NC(=O)c3ccccn3)sc2c1` the inhibition was 83.4%.
With `CCCC(=O)NC(c1ccc(C(C)C)cc1)c1ccc2cccnc2c1O` (centres undefined) the inhibition was 7.77%.
Work on `O=C(O)c1ccc(CN2C(=O)c3cccc4c([N+](=O)[O-])ccc(c34)C2=O)cc1` yielded an inhibition of 98.6%.
`Cc1c([N+](=O)[O-])cc(N2C(=O)C=CC2=O)cc1[N+](=O)[O-]` gave an inhibition of 100%.
`c1ccc(-c2nc(-c3ccccn3)no2)cc1` was tested, and the inhibition was 98.3%.
`CCn1nc(C)cc1-c1nnc(Sc2ncc([N+](=O)[O-])s2)n1C` showed an inhibition of 98.8%.
`O=C(CNC(=O)C(c1ccccc1)c1ccccc1)N/N=C/c1ccc(O)cc1O` gave an inhibition of 35.6%.
Compound `Clc1ccccc1/C=C/c1nc(-c2ccccn2)no1` has an inhibition of 76.1%.
For `O=C(CCl)N1c2ccccc2Sc2ccc3ccccc3c21`, the inhibition was 99.6%.
With `O=C(/C=C\Nc1ccc2c(c1)OCO2)c1ccccn1` the inhibition was 97.2%.
In the case of `O=C(Nc1cc(S(=O)(=O)N2CCOCC2)ccc1Cl)c1cc([N+](=O)[O-])ccc1Cl`, the inhibition is reported as 98.1%.
With `CN(C)c1ccc(NC(=S)c2ccccn2)cc1` the inhibition was 96.1%.
Work on `CN(C)c1ccc(C=c2c3ccccc3n3c2cc(-c2ccccc2)[n+]3C)cc1` yielded an inhibition of 100%.
